# Measured values reported in PMC4336329 (PLoS ONE, 2015).
# About 14,000 (4.5%) of roughly 310,000 compounds showed an effect of 50% or more. Effects have a minus sign here. Many of the other results were omitted from the sample, so strong results are more common in it than they were.
# Target: human ether-à-go-go-related gene (hERG) potassium channel (human, UniProt Q12809)
# Experiment: primary screen, population patch clamp on CHO cells stably expressing hERG; higher = less effect of the substance
# 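Also: peak tail current of the secondary pulse compared with the same well before compound.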
# human ether-à-go-go-related gene (hERG) potassium channel, sequence (Q12809 whole entry, looked up): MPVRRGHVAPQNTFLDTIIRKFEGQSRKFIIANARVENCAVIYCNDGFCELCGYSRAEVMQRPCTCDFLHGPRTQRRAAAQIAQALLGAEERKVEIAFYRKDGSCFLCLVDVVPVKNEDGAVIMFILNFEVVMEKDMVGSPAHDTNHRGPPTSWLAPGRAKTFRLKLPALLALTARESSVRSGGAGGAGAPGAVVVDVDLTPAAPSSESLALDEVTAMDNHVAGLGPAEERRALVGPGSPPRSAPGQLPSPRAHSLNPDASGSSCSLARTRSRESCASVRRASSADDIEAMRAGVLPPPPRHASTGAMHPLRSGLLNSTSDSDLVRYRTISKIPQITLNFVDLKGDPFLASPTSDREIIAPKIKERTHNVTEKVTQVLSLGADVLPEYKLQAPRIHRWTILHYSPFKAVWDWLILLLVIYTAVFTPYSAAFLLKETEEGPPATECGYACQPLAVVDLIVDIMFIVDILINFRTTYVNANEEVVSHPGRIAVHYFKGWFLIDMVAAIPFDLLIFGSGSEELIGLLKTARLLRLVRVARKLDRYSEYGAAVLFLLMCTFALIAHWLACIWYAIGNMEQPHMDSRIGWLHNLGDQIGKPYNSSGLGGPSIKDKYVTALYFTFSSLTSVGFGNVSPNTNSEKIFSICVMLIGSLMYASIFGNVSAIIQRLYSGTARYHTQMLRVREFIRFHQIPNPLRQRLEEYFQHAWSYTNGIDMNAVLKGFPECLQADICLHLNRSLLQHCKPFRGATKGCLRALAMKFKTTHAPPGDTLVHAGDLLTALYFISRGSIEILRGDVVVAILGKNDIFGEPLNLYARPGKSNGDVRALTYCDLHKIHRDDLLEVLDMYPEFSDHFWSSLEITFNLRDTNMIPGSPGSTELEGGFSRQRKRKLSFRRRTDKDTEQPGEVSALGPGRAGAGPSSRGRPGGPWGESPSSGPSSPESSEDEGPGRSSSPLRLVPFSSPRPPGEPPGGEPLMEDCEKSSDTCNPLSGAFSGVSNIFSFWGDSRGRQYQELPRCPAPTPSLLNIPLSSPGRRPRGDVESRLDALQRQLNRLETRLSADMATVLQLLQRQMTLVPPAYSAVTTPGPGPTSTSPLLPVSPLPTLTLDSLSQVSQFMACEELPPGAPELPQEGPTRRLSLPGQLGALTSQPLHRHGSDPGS
row,Structure (SMILES),"hERG current change (%, negative = inhibition) at 10uM [%]"
1,CCn1c(=O)cc(SCC(=O)NCCC2=CCCCC2)c2ccccc21,-6.46
2,O=C(CN1CCN(S(=O)(=O)c2ccc(F)cc2)CC1)NC1CCCC1,-8.45
3,CN1CCCN(C(=O)COc2cccc(C(F)(F)F)c2)CC1,-0.603
4,COc1ccccc1N1CCN(c2cc(N3CCCC3)nc(C)n2)CC1,-65.3
5,COC(=O)c1ccccc1NC(=O)c1nc2nc(C)cc(C(F)F)n2n1,-5.65
6,CCOc1ccc2nc(N(CCCN(C)C)C(=O)c3ccc(S(=O)(=O)N4CCCC4)cc3)sc2c1.Cl,-70.4
7,CN(CCc1ccccn1)C(=S)Nc1ccc(Cl)c(Cl)c1,-3.59
8,O=C(CN1CCOCC1)N/N=C/C=C/c1ccccc1,-26.3
9,O=C(NCCNC(=O)c1ccc(-c2ccc(Cl)c(Cl)c2)o1)c1cnccn1,-71.6
10,CC(C)c1ccc(/C=C2\SC(=O)N(CC(=O)NCCCn3ccnc3)C2=O)cc1,-76.9
11,CCc1c(C)nc2ncnn2c1N1CCC(C(=O)NCc2cccs2)CC1,-44.4
12,CCS(=O)(=O)c1ncc(Cl)c(C(=O)Nc2ccc(S(=O)(=O)N3CCC(C)CC3)cc2)n1,14.9
13,Cn1nc(C(F)(F)F)c(/C=N/OC(=O)c2ccccc2Cl)c1SCc1ccccc1Cl,-5.41
14,COc1cc(CC(=O)OCC(=O)N2CC(C)CC(C)C2)cc(OC)c1OC (stereo not drawn),30.9
15,COCCCn1c(=O)c2sccc2n2c(CCCC(=O)N(C)Cc3ccco3)nnc12,-22.8
16,COc1ccccc1N1CCN(C(=O)CCNC(=O)Cn2ccc3ccccc3c2=O)CC1,2.62
17,CCC(C)(C)NC(=O)C(OC(=O)c1ccco1)c1ccccc1F (stereo not drawn),13.4
18,COc1ccc(C2=Nn3c(nnc3-c3cccnc3)SC2)cc1OC,-61.8
19,COC(=O)c1ccc(Cn2nc(C)c(Cl)c2C)o1,8.75
20,O=C(O)C12C[C@H]3C[C@@H](C1)CC(n1ncc(N4CCN(c5ccccc5)CC4)c(Cl)c1=O)(C3)C2,9.94
21,Cc1nn(C)c(C)c1S(=O)(=O)N(CC(=O)Nc1ccc2c(c1)OCO2)c1ccc(C(C)C)cc1,7.38

row,Structure (SMILES),"hERG current change (%, negative = inhibition) at 10uM [%]"
1,CC(NC(=O)Cn1cc2c(n1)CCCCC2)c1ccccc1 (stereo not drawn),1.69
2,COC(=O)c1c(C)[nH]c(C(=O)/C=C/c2ccccc2)c1C,1.52
3,O=C(Nc1ccnn1C1CCN(Cc2cccc(F)c2F)CC1)C1CCCC1,-23.2
4,CCOc1ccc(C(C)=O)cc1N1C(=O)C2C3C=CC(C3)C2C1=O (stereo not drawn),8.85
5,CCc1nnc(NC(=O)CSc2nnc(-c3ccoc3C)n2-c2ccc(C)cc2)s1,-26.4
6,CCc1nc(OCCN(CC)CC)c2oc3ccccc3c2n1.Cl,-58.9
7,CCc1ccccc1Nc1cc(C(=O)NCc2ccccn2)c2ccccc2n1,-57.8
8,CCOC(=O)c1c(C)cc(C)n2c1nc1ccccc12,-38.8
9,COC(=O)C1=C(C)N(Cc2ccccc2)C(=NCc2ccc(OC)cc2)N[C@H]1c1cccc(F)c1,6.76
10,Cc1ccc(CC(=O)N2CC(C)OC(C)C2)cc1 (stereo not drawn),9.85
11,CS(=O)(=O)c1ccc(Cl)c(NC(=O)c2cc(S(=O)(=O)N3CCOCC3)ccc2N2CCCC2)c1,-81.3
12,O=C(CCC(=O)N1CCOc2ccc(Cl)cc21)NCCCN1CCN(Cc2ccccc2)CC1,-73.2
13,O=C(NC(=S)Nc1ccccc1)c1cc([N+](=O)[O-])ccc1N1CCOCC1,6.13
14,CC(C)(CO)NCc1cccc(OCc2ccc(Cl)cc2)c1,-30.8
15,CCn1ncc(Cl)c1C(=O)Nc1ccc2c(c1)CCC2,3.85
16,CCCC1=Nc2cc(C(=O)NCCN3CCCC3)ccc2Sc2ccccc21,-21.2
17,Cc1cc(NC(=O)c2ccc(N(C)S(=O)(=O)c3ccccc3)cc2)no1,-11.5
18,COc1ccc(CC(=O)N2CCN(c3ccccn3)CC2)cc1OC,8.9
19,CC1(C)CC(O)CC(C)(C)N1CC(O)COCCOc1ccc(Br)cc1 (stereo not drawn),-42.4
20,COc1ccc(/C=N/n2cnc3c([nH]c4ccccc43)c2=O)cc1COc1ccccn1,-8.67
21,CC1(C)CC(=O)c2cnc(NCC3CCCO3)nc2C1 (stereo not drawn),7.24
